Experimental data from PubChem BioAssay (NCATS).
Values joined by “and” are separate entries in the source; they are usually repeats but may differ in a detail not shown here. Identical values can stand only once. Inconclusive results are not listed. Entries that show only a call come without a potency. Some structures have more than one record in an assay (separate samples or runs), and their calls can disagree. Active and inactive are the calls of the source. Unless noted, the call rests on the fitted dose curve; in most records, active means well fitted curve in the direction sought with a large enough effect; inconclusive means small, poorly fitted or top-dose-only effect, or another doubt; inactive means no such curve, though single readings can be large; an effect the other way counts as inactive or inconclusive.

What was measured:
[1] = AP1 Signaling Pathway (AID 357; active means well fitted curve in either direction with a large enough effect, not every such curve was filed as active;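 further: ME-180 reporter cells stimulated with EGF at its EC50 level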); settings: ME-180 AP-1-bla reporter, EGF-induced, beta-lactamase ratio, 5 h
Method in brief: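 Titration-series screen for positive or negative modulators of EC50 EGF-induced signaling in ME-180 cells carrying an AP-1-driven beta-lactamase reporter. After 5 hours at 37 degrees Celsius, CCF4 460nm/530nm emission ratio gave %Activity; AC50 values derived.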

[2] = target: Cytochrome P450 1A2 (Homo sapiens) (UniProt P05177); experiment: p450-cyp1a2 (AID 410; calls by dose curve; further: potency means the concentration at half of the fitted maximal effect)
Method in brief: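 Luminescent readout of luciferin formed from Luciferin-ME by human CYP1A2; data normalized against complete inhibition by 57 uM furafylline. Enzyme 20nM, substrate 100uM at Km, 100mM KPO4 buffer, 60 min reaction at room temperature.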

[3] = NFAT Signaling Pathway (AID 444; active means well fitted curve in either direction with a large enough effect, not every such curve was filed as active;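 further: carbachol stimulus at about its EC50 of 1 µM final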); settings: Jurkat NFAT-bla M1, carbachol, beta-lactamase ratio, 5 h
Method in brief: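 Read-out: CCF4 FRET ratio (460 nm/530 nm) after 1 h RT dye loading, used for %activity and AC50 from titration series. Cells: Jurkat NFAT-β-lactamase/M1 line, treated with compound plus 1 uM carbachol for 5 h, 37 °C.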

[4] = Stat Signaling Pathway (AID 446; active means well fitted curve in either direction with a large enough effect, not every such curve was filed as active;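 further: ME-180 cervical cancer cells given 40 pM IL-6 alongside compound; SIE-controlled beta-lactamase reporter measured as 460/530 nm FRET emission ratio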); settings: ME-180 SIE beta-lactamase reporter, IL-6 stimulated, 5 h
Method in brief: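 Reporter line: ME-180 cervical carcinoma, SIE-beta-lactamase. Treatment: compound with 40 pM IL-6, 5 hrs, 37 C, in low-serum OPTI-MEM with 10 mM HEPES pH 7.3. Detection: 460/530 nm fluorescence.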

[5] = target: 3',5'-cyclic-AMP phosphodiesterase 4B (Homo sapiens) (UniProt Q07343); experiment: qHTS Assay for Inhibitors of PDE-IV (AID 607; active means well fitted activation curve with a large enough effect in the main read-out, with a control signal flat, not every such curve was filed as active)
Method in brief: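 Cell-based read-out of cAMP via a modified cyclic nucleotide-gated channel and membrane potential dye (535/590 nm) in HEK293 cells expressing PDE4 endogenously. Compounds tested up to 22.9 uM final; 100 uM RO 20-1724 reference.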

[6] = target: Guanine nucleotide-binding protein G(i) subunit alpha-1 (Homo sapiens) (UniProt P63096); experiment: qHTS Assay for Inhibitors of RGS12 GoLoco Motif Activity (Green Fluorophore) (AID 879);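 further: negative values mean loss of peptide binding seen as reduced polarization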
Method in brief: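 Fluorescence polarization assay: 50 nM Gαi1 with 10 nM FITC-labeled RGS12 GoLoco peptide in 10 mM Tris pH 7.5, 150 mM NaCl, 0.1 mM GDP, 0.05% NP40, 10 min at room temperature with compound.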

[7] = target: Cytochrome P450 3A4 (Homo sapiens) (UniProt P08684); experiment: qHTS Assay for Activators of Cytochrome P450 3A4 (AID 885); further: nearly all actives have a fitted effect of over 65% in size
Method in brief: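 Signal was normalized against complete inhibition by 57 uM ketoconazole. The reaction used 20nM CYP3A4 with 25uM Luciferin-PPXE, 10-min compound preincubation and a 60-min NADPH-supported step at RT.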

[8] = qHTS Assay for Identification of Small Molecule Agonists for Thrombopoietin (TPO) Signaling Pathway (AID 917)
Method in brief: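 Murine Ba/F3 cells stably expressing human TPO receptor and a Glycoprotein IIb promoter–luciferase reporter were IL-3-starved overnight, then treated with compounds plus TPO (26 pM final, its EC50) for 24 hrs at 37 C; luminescence was read.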

[9] = target: Pyruvate kinase PKM (Homo sapiens) (UniProt P14618); experiment: qHTS Assay for Activators of Human Muscle Pyruvate Kinase (AID 954; active means well fitted curve in the direction sought with a large enough effect, not every such curve was filed as active)
Method in brief: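 Human PKM2 activity is measured as ATP generation, detected by luciferase-coupled luminescence. The enzyme (0.1 nM) acts on 0.5 mM PEP and 0.1 mM ADP for 1 h at ambient temperature; data are normalized to uninhibited and full-inhibition wells.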

[10] = target: Alpha-galactosidase A (Homo sapiens) (UniProt P06280); experiment: Counterscreen for Glucocerebrosidase Inhibitors: qHTS Assay for Human alpha-Galactosidase at pH 4.5 (AID 992)
Method in brief: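 Quantitative HTS: compounds tested from 0.7 nM up to 77 uM against 2 nM enzyme with 80 uM 4-MU alpha-D-galactopyranoside. The 20 min room-temperature reaction is stopped with 1M NaOH/1M glycine, pH 10.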

[11] = target: alpha-glucosidase (Oryza sativa, rice) (UniProt Q653V4); experiment: Counterscreen for Glucocerebrosidase Inhibitors: qHTS Assay for Rice alpha-Glucosidase at pH 5.0 (AID 997)
Method in brief: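 Rice alpha-glucosidase (4 nM final) with 400 uM 4-methylumbelliferyl-alpha-D-glucopyranoside in citrate buffer pH 5.0, 20 min at room temperature, stopped at pH 10; fluorescence 365/440 nm, compounds 0.7 nM–77 uM, AC50 from Hill fits.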

[12] = target: Ubiquitin carboxyl-terminal hydrolase 1 (Homo sapiens) (UniProt O94782); experiment: Inhibitors of USP1/UAF1: Pilot qHTS (AID 504865);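 further: rhodamine fluorescence freed from ubiquitin-rhodamine substrate followed over time; top concentration of the series differs between compounds; nearly all actives have a fitted effect of over 35% in size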
Method in brief: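 USP1/UAF1 complex (1nM) preincubated with compound 15 min at room temperature, then Ub-Rho substrate (150nM final) added. Fluorescence read kinetically at 480/540 nm, 6 reads every 60 seconds. Buffer: 50mM HEPES pH 7.8, 0.5mM EDTA, 0.1 mg/ml BSA, 1mM TCEP, 0.01% Tween-20.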

[13] = target: Cytochrome P450 2C19 (Homo sapiens) (UniProt P33261); experiment: qHTS Assay for Inhibitors and Substrates of Cytochrome P450 2C19 (AID 899); further: nearly all actives have a fitted effect of over 60% in size; further: potency means the concentration at half of the fitted maximal effect
Method in brief: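 Reactions contain 5nM enzyme, 10uM Luciferin-H EGE (KM) and 50mM KPO4; compound preincubates 10 min at 37C, NADPH regeneration starts turnover for 60 min. Luminescence after detection reagent gives activity.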

Sequence of Pyruvate kinase PKM (Homo sapiens) (P14618 whole entry, looked up): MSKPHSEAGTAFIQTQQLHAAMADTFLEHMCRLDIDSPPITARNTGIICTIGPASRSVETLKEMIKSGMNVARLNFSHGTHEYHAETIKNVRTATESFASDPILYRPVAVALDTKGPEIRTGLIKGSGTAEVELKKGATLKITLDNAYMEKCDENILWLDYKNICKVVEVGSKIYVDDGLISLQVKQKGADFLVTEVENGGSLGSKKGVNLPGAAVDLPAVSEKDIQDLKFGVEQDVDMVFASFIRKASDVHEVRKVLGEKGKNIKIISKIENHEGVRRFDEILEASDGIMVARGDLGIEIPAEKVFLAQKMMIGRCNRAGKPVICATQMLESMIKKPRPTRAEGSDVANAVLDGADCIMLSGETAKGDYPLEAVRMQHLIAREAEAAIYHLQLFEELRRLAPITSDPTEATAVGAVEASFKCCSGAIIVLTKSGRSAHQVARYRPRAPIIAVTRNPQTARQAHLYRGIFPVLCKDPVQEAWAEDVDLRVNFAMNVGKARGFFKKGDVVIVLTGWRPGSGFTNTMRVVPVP
Sequence of Alpha-galactosidase A (Homo sapiens) (P06280 whole entry, looked up): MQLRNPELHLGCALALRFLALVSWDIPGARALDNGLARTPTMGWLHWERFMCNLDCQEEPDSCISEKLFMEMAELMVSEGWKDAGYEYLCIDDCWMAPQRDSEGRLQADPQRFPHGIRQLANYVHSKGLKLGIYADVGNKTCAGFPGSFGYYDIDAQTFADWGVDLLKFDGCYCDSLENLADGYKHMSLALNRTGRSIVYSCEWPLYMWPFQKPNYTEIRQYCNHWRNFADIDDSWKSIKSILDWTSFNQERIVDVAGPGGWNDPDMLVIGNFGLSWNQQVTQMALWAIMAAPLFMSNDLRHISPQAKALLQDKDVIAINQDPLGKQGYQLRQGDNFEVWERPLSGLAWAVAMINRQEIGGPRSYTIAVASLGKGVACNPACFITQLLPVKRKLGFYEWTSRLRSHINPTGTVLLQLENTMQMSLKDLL
Sequence of Cytochrome P450 1A2 (Homo sapiens) (P05177 whole entry, looked up): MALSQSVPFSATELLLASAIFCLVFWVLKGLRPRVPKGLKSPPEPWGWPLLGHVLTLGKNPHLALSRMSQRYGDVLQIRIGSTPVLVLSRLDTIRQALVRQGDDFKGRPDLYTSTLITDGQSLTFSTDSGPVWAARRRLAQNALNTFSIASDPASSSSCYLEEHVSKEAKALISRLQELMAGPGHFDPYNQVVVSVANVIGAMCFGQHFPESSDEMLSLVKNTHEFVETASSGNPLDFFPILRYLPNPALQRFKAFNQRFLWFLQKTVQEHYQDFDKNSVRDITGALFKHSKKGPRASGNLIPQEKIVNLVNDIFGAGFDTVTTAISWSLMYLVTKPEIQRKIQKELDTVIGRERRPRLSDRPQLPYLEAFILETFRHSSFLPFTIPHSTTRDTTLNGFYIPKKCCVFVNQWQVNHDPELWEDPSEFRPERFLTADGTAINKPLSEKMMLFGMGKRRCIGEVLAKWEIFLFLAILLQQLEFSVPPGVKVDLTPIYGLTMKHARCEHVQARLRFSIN
Sequence of Cytochrome P450 3A4 (Homo sapiens) (P08684 whole entry, looked up): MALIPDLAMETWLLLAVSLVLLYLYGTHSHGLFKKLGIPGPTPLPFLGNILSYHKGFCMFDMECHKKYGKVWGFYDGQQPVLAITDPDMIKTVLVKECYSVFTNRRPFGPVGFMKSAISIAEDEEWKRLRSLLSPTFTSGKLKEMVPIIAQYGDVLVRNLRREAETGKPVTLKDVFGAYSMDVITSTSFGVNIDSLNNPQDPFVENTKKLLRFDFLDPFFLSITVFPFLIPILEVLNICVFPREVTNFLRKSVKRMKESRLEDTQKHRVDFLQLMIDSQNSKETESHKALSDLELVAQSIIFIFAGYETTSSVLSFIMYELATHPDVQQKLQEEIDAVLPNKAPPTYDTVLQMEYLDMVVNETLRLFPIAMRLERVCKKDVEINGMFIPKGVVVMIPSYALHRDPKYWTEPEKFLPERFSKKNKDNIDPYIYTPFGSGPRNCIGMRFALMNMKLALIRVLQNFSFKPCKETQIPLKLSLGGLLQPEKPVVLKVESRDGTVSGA
Sequence of Cytochrome P450 2C19 (Homo sapiens) (P33261 whole entry, looked up): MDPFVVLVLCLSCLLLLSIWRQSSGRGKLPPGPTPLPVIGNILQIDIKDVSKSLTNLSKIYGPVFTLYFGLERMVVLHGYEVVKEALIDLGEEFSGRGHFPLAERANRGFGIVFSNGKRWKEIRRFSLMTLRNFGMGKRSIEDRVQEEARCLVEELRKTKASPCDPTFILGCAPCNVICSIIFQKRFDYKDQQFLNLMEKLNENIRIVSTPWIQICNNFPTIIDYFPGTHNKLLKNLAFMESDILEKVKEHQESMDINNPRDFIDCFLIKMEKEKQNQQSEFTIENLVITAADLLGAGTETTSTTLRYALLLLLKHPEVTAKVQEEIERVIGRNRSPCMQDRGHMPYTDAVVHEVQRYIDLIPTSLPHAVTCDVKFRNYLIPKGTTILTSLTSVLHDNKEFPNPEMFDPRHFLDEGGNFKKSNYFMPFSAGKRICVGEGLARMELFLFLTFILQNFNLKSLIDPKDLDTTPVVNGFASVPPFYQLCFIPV
Sequence of 3',5'-cyclic-AMP phosphodiesterase 4B (Homo sapiens) (Q07343 whole entry, looked up): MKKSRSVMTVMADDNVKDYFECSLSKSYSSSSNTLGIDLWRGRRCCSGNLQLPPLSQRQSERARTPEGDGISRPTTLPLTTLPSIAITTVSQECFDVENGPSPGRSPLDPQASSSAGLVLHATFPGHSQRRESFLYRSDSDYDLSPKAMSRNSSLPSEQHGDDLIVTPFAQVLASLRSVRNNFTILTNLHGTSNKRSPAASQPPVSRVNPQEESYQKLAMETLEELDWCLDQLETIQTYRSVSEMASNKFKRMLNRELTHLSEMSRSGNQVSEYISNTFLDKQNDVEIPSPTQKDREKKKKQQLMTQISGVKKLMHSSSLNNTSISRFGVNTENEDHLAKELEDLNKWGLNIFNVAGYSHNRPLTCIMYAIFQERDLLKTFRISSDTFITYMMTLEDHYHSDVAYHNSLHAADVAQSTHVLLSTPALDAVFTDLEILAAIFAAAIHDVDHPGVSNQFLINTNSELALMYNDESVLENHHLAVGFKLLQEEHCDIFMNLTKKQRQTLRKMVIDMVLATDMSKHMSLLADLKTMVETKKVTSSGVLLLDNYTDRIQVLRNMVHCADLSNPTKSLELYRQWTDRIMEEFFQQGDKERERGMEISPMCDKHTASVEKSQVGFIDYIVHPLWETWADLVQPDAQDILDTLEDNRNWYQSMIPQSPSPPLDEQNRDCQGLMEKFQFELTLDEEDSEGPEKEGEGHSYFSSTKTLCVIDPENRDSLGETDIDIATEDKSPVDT
Sequence of Guanine nucleotide-binding protein G(i) subunit alpha-1 (Homo sapiens) (P63096 whole entry, looked up): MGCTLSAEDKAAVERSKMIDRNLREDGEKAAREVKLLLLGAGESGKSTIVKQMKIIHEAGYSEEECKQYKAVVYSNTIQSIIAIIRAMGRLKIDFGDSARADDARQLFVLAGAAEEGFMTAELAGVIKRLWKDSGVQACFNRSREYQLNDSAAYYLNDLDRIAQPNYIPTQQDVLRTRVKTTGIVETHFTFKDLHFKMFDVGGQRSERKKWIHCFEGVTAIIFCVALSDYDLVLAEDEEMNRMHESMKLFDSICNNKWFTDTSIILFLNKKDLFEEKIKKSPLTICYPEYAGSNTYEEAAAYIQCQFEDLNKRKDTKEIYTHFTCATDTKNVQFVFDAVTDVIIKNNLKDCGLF
Sequence of Ubiquitin carboxyl-terminal hydrolase 1 (Homo sapiens) (O94782 whole entry, looked up): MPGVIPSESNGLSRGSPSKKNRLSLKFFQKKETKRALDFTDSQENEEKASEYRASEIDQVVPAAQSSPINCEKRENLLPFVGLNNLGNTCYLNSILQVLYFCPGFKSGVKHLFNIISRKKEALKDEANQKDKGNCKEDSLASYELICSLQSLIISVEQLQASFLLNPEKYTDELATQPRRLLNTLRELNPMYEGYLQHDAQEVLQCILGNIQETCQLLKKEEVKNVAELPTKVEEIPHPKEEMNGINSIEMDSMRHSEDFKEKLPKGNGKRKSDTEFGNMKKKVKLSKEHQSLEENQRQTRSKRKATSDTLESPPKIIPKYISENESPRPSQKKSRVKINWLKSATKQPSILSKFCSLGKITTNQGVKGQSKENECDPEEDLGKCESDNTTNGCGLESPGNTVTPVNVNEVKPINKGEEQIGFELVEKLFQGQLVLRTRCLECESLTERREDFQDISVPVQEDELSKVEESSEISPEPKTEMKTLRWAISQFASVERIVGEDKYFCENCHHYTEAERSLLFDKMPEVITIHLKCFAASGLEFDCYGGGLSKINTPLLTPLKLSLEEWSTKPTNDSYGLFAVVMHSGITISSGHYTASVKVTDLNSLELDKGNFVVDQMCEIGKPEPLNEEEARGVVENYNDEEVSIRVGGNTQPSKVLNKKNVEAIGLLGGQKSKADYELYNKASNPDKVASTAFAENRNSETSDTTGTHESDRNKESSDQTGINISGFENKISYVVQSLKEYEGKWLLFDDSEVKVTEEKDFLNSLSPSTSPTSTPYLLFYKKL

Compound | activity change, negative = inhibition ([1]; at 38 µM (top of the series)) | Potency [2] | activity change, negative = inhibition ([3]; at 17.2 µM (top of the series)) | activity change, negative = inhibition ([3]; at 38 µM (top of the series)) | activity, negative = inhibition ([4]; at 17.2 µM (top of the series)) | activity, negative = inhibition ([4]; at 38 µM (top of the series)) | Potency [5] | outcome [6] | Potency [7] | Potency [8] | outcome [9] | outcome [10] | outcome [11] | Potency [12] | activity change, negative = inhibition ([1]; at 17.2 µM (top of the series)) | Potency [13]
C[C@H](N=C(NC#N)Nc1ccncc1)C(C)(C)C | -27.9% (inactive) | 15.8 µM (active) and inactive | 5.32% (inactive) | 6.54% (inactive) | -8.19% (inactive) | -12.4% (inactive) | inactive | inactive | inactive | inactive | inactive | inactive | inactive | inactive | – | –
CC1=C(\C=C/C(C)=C/C=C\C(C)=C\C(=O)O)C(C)(C)CCC1 | -26.4% (inactive) and 3.96% (inactive) | inactive and 20 µM (active) | – | 4.1% (inactive) | – | – | inactive | inactive | inactive | inactive | inactive | inactive | inactive | inactive | -3.06% (inactive) and -11.4% (inactive) | inactive and 5.01 µM (active) and 12.6 µM (active)
